Test results: PubChem BioAssay AID1259341 (Broad Institute, 2017)
Activity calls are given as the source filed them.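 Rule for the calls: active = activity change under -35% in any replicate well, with more than 20 beads read in that well; inactive = the rest.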

These compounds were tested against Caspase recruitment domain-containing protein 9 (Homo sapiens) + E3 ubiquitin-protein ligase TRIM62 (Homo sapiens) (UniProt Q9H257+Q9BVG3) (assay: disruptors of CARD9-TRIM62 binding, primary screen, cell lysate, HEK293FT lysates, Luminex bead ELISA (AID 1259341;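 note: PE anti-Flag signal of Flag-CARD9 captured by myc-TRIM62 beads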)). Details: PE fluorescence, stronger effect = lower value, concentration not given here.
Chain of Caspase recruitment domain-containing protein 9 (Homo sapiens) + E3 ubiquitin-protein ligase TRIM62 (Homo sapiens) (Q9BVG3 whole entry, looked up, the tested form may be a part): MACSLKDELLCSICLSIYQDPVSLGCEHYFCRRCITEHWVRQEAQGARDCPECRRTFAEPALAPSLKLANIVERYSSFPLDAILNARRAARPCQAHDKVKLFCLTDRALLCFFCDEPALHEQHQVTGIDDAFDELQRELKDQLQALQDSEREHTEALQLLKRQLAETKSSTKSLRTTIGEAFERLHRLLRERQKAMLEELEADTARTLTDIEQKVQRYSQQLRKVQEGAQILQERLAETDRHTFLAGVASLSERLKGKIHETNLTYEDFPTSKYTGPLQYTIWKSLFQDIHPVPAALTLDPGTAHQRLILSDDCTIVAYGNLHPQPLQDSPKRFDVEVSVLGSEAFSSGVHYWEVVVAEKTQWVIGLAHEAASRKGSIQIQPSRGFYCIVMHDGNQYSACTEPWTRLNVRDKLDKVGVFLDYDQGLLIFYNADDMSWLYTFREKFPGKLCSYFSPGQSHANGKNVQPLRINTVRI
Chain of Caspase recruitment domain-containing protein 9 (Homo sapiens) + E3 ubiquitin-protein ligase TRIM62 (Homo sapiens) (Q9H257 whole entry, looked up, the tested form may be a part): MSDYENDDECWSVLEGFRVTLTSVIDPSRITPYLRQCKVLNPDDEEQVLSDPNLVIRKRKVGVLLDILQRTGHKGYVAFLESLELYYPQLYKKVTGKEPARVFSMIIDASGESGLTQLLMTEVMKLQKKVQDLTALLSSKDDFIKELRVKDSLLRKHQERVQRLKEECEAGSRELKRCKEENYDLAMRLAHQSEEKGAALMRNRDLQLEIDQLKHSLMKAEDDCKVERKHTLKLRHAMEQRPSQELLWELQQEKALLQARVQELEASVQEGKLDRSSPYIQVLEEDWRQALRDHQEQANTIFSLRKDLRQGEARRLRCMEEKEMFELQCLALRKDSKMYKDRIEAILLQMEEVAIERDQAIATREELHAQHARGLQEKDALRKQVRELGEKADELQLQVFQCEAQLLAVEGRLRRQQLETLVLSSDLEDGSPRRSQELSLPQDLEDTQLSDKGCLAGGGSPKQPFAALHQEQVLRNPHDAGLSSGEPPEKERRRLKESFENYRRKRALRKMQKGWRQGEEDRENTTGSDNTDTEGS

Compound | activity change, negative = inhibition
Cc1noc(CN(C)C(=O)c2cc(-c3ccco3)nc3c(C)c(Cl)ccc23)n1 | -1.57% (inactive)
CCN1CCOC(=O)C1CC(=O)Nc1cccc(C)c1 (stereo unspecified) | -1.33% (inactive)
Cc1ccsc1[C@@H]1CCN(Cc2ccc(-c3ccn[nH]3)o2)C[C@H]1O | 0.0372% (inactive)
CC(C)(C)c1ccc(-c2nc(C#N)c(NCc3ccncc3)o2)cc1 | 6.53% (inactive)
CCOc1ccc(-n2c3nc4ccccc4nc3c3c(=O)n(Cc4ccco4)cnc32)cc1 | 6.8% (inactive)
O=C(CN1CCOC1=O)N1CCC2(CCC(=O)N(CCCn3ccnc3)C2)CC1 | -6.82% (inactive)
O=C(Nc1nc(-c2nc3ccccc3s2)cs1)c1ccco1 | 1.21% (inactive)
CC1Cc2ccccc2N1CC(=O)NC(=O)NC(C)(C)C (stereo unspecified) | 2.18% (inactive)
CCn1ccnc1C1CCN(C(=O)CCn2c(C)nc3ccccc32)CC1 | -6.29% (inactive)
Cc1ccc(Cc2cnc(N)s2)o1 | 18.6% (inactive)
Cc1ccc(C(=O)Nc2ccc(N3CCC(C(N)=O)(N4CCCCC4)CC3)c(C(=O)O)c2)cc1 | -42.4% (inactive)
NC(=O)C1(N2CCCCC2)CCN(c2ncc(NC(=O)c3ccc(Cl)cc3)cc2C(=O)O)CC1 | -54.5% (active)
C[C@H](CO)N1C[C@H](C)[C@@H](CN(C)CC2CCCCC2)OCCCC[C@H](C)Oc2ccc(NS(=O)(=O)c3cn(C)cn3)cc2C1=O | 9.05% (inactive)
Cc1ccc(-c2nc(C)sc2CC(=O)NCc2ccco2)cc1 | -1.34% (inactive)
OCc1ccc(O)c2ncccc12 | -35% (inactive)
O=[N+]([O-])c1ccc2nn(Cc3ccccc3)cc2c1 | 16.2% (inactive)
NC(=O)C1(N2CCCCC2)CCN(c2ncc(NC(=O)c3cccs3)cc2C(=O)O)CC1 | -9.12% (inactive)
COC[C@]1(O)CCN(C(=O)CCN(C)S(C)(=O)=O)CC1(C)C | -0.387% (inactive)

Compound | activity change, negative = inhibition
Cc1cnc(C)c(N2CCN(C(=O)[C@H]3CC[C@@H](N)C3)CC2)n1 | 2.01% (inactive)
CCOc1ccccc1NC(=O)N1CCCC(c2nccn2CCOC)C1 (stereo unspecified) | -5.04% (inactive)
Cc1[nH]c2ccc(Cl)cc2c(=O)c1CN1CCCC1 | 0.531% (inactive)
Cc1ccc(Nc2nc(C(=O)Nc3ccc(Br)cc3)nc3ccccc23)cc1 | 4.69% (inactive)
O=C(N/N=C/C=C/c1ccco1)c1cncc(Br)c1 | -8.78% (inactive)
Nc1ccccc1Sc1nccc(C(F)(F)F)n1 | 3.66% (inactive)
COCCC(=O)N1CCCC2(CCN(CCN3CCCC3)C2=O)C1 (stereo unspecified) | -7.49% (inactive)
CC(=O)c1sc2nc(-c3ccco3)ccc2c1N | -8.74% (inactive)
CCCN1CCCn2nc(CNC(=O)[C@H]3CC[C@@H](N)C3)cc2C1 | -7.32% (inactive)
Cc1ccc(C)n1NC(=O)c1ccccc1O | 1.19% (inactive)
CCCN1CCc2nc(SCc3nc(-c4ccc(OC)cc4OC)oc3C)[nH]c(=O)c2C1 | -0.271% (inactive)
O=C(CCn1cncn1)N1CCC(n2cc(-c3ccccn3)nn2)CC1 | 3.29% (inactive)
C=CC(=O)N1CCCC2(CCN(CCN3CCCC3)C2=O)C1 (stereo unspecified) | -70.2% (active)
C(=C\c1ccco1)/c1nc2ccccc2[nH]1 | -9.75% (inactive)
Cc1ccc(S(=O)(=O)Nc2ccc3c(c2)C(=O)N([C@H](C)CO)C[C@H](C)[C@@H](CN(C)CC2CCCCC2)OCCCC[C@H](C)O3)cc1 | 4.51% (inactive)
COc1ccc(S(=O)(=O)c2ccccc2)cc1NS(=O)(=O)c1cccc(C(=O)O)c1 | -0.344% (inactive)
Cc1cc(C)c2c(N)c(C(=O)Nc3cccc4ccccc34)sc2n1 | -1.34% (inactive)
Cc1ccc(-c2cc(C(=O)NCc3ccco3)c3ccccc3n2)o1 | -2.28% (inactive)
